Assay outcomes: PubChem, National Center for Advancing Translational Sciences (NCATS)
JMJD2A Tudor: inhibitors of human JMJD2A Tudor domain | O75164 | AlphaScreen JMJD2A-Tudor / H3K4me3 peptide binding | Potency, µM (doses to about 114 µM), for inactives: at the top dose activity change, negative = inhibition, hits mostly inhibitors | 390,000 tested, 4.4% active | AID 504339; further: on the % scale 0 is the no-effect control and ±100 the full control effect; nearly all actives have a fitted effect of over 50% in size
Target sequence (O75164 whole entry, looked up, the tested form may be a part): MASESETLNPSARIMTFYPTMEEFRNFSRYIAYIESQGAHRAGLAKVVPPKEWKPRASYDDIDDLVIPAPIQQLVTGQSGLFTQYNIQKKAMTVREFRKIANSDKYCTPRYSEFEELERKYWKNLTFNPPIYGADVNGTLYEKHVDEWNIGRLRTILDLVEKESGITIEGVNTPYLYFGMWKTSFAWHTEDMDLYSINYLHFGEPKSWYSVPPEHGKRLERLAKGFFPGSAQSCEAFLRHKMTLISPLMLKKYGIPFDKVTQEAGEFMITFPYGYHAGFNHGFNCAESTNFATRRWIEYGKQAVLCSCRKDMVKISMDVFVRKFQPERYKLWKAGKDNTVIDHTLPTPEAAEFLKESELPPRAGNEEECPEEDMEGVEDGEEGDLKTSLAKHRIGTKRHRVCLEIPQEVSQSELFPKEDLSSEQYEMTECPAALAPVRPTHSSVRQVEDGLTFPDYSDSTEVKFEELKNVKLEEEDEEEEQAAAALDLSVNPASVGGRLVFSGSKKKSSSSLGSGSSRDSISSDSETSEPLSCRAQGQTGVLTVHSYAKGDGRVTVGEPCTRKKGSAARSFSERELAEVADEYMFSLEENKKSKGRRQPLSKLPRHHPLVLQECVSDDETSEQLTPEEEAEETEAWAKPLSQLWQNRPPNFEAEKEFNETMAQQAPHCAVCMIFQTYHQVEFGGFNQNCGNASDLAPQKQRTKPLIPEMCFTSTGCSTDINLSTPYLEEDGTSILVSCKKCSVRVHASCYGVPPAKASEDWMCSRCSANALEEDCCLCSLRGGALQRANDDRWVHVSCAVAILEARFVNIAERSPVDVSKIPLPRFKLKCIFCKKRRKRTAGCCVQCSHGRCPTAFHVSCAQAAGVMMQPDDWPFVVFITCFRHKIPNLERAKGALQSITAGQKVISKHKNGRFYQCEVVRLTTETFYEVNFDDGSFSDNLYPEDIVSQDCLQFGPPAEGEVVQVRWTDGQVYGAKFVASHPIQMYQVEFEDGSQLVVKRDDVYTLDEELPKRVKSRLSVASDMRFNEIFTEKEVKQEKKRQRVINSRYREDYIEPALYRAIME
BAZ2B block: blocks human BAZ2B; AlphaScreen BAZ2B-H3K14Ac peptide displacement; Potency, µM (doses to about 114 µM), inactives show top-dose activity change, negative = inhibition, usual class: inhibitors; 360,000 tested, 4.4% active; AID 504333; further: on the % scale 0 is the no-effect control and ±100 the full control effect; nearly all actives have a fitted effect of over 60% in size
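AlphaScreen displacement: compounds (up to 110uM) incubated 30 min at room temperature with a preformed 50 nM BAZ2B/50 nM biotinylated H3K14Ac peptide complex in PBS pH 7.4 with Tween-20. Donor and acceptor beads at 10 ug/mL final added, 20 min light-protected before reading.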
G9a block: blocks human histone lysine methyltransferase G9a; 350,000 tested, 8.8% active; AID 504332; Q96KQ7; G9a H3K9 monomethylation, AlphaScreen, 2 h; Potency, µM (doses to about 102 µM), for inactives: top-dose activity, negative = inhibition, most hits filed as inhibitors; further: on the % scale 0 is the no-effect control and ±100 the full control effect; nearly all actives have a fitted effect of over 75% in size
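Quantitative HTS format: methyltransferase activity on a biotin-tagged H3K9 peptide is measured by AlphaScreen, using a rabbit anti-monomethyl-H3K9 antibody with streptavidin donor and anti-IgG acceptor beads. Final levels are 20 nM enzyme, 500 nM peptide, 20 uM SAM; 2 h RT.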
HP1b chromo inh: inhibitors of HP1-beta chromodomain binding to methylated histone tails; 390,000 tested, 0.56% active; Potency, µM (highest dose often 114 µM), without a hit: top-dose activity change, negative = inhibition, usual class: inhibitors; P83916; AlphaScreen HP1-beta / biotin-H3K9me3 peptide binding; further: nearly all actives have a fitted effect of over 70% in size
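Compound inhibition of the preformed complex between 50 nM HP1-beta and 50 nM biotinylated H3K9me3 peptide was read by AlphaScreen. Buffer was PBS pH 7.4 with 0.01% Tween-20. Incubations ran 30 min at room temperature, with 10 ug/mL donor/acceptor beads.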
L3MBTL1 block: inhibitors of human L3MBTL1 | Q9Y468 | AlphaScreen L3MBTL1–H3K9me1 peptide binding | Potency, µM (series often up to 57.1 µM), for the others: top-dose activity, negative = inhibition, actives largely listed as inhibitors | 230,000 tested, 0.66% active | AID 485360; further: on the % scale 0 is the no-effect control and ±100 the full control effect; nearly all actives have a fitted effect of over 60% in size
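L3MBTL1 50 nM + b-AHA-H3(1-15)K9me1 75 nM, 30 min RT; compound added, 30 min RT; streptavidin donor/Ni-chelate acceptor beads 10 ug/mL each final, 30 min RT dark; AlphaScreen read.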
The depositor's hits bear a star; ? = inconclusive; . = no result given; ! = repeats disagree; [ ] = another dose, or the depositor's remark. Hits are enriched below; roughly 11% of the tested compounds scored in any of these assays. The call rests on the fitted dose curve; in most records, active means well fitted inhibition curve with a large enough effect; inconclusive means small, poorly fitted or top-dose-only effect; inactive means no such curve, though single readings can be large or run the other way. Potency means the concentration at half of the fitted maximal effect.

SMILES	JMJD2A Tudor	BAZ2B block	G9a block	HP1b chromo inh	L3MBTL1 block
COc1ccc2nc(NC(=O)CNS(=O)(=O)c3cccs3)sc2c1	-27.4%	-7.2%	10.2%[12.7 µM]	1.4%	.
O=c1c2c3c(sc2nc(NCCO)n1CCc1ccccc1)CCCCC3	?	?	56.2µM*	?	-12.1%
Brc1ccc2c(c1)OCCOCCOCCOCCOCCO2	3.4%	-0.1%	8.6%[59 µM]	35.4%	-2.7%
Cc1ccc(-c2[nH]c3c(c2-c2c(-n4cccc4)n(C)c(=O)[nH]c2=O)c(=O)[nH]c(=O)n3C)cc1	-17.9%	-5.1%	-6.2%[59 µM]	36.6%	.
Cc1ccc(S(=O)(=O)SC/C=C/CSS(=O)(=O)c2ccc(C)cc2)cc1	3.16µM*	.	.	?	.
Cc1cccc(C(=O)NC2CCN(C(=O)NCc3ccccc3)CC2)c1	?	-38.5%	11.2µM*	-37.7%	.
COc1cccc(Cn2c(=O)c(-c3cccs3)nc3cnc(N4CCN(C)CC4)nc32)c1	.	.	-6.7%[12.7 µM]	.	.
CN(C(=O)CSc1nc2cc(C(=O)O)ccc2c(=O)n1Cc1ccccc1)C1CCS(=O)(=O)C1 (stereo unspecified)	-15.9%	-4.5%	50.1µM*	18.8%	4.9%
CNc1nc(C23CC4CC(CC(C4)C2)C3)cs1	-19.9%	-2.9%	31.6µM*	-4.8%	.
CNc1ncnc2c1ncn2[C@@H]1O[C@H](COP(=O)(O)O)[C@@H](O)[C@H]1O	.	.	32.3%[59 µM]	.	.
COc1ccc([C@]23Cc4ccccc4C(O2)c2c(cc(-c4ccccc4)oc2=O)O3)cc1	.	39.7%[22.9 µM]	.	.	.
COC(=O)c1scc(-c2ccc(C)cc2)c1S(=O)(=O)Nc1cc(C)c(Cl)cc1OC	-20.0%	-19.7%	7.3%[59 µM]	-3.8%	.
COc1ccc(CNC(=O)c2cc(=O)[nH]c3ccc(S(=O)(=O)N4CCCC4)cc23)c(OC)c1	-2.8%	0.1%	8.7%[59 µM]	30.1%	.
Cc1cnc2c(c1SCC(=O)N(C)c1ccccc1)c(=O)n(C)c(=O)n2C	-4.5%	-0.7%	-25.0%[59 µM]	34.4%	.
CCCn1c(NCc2ccccn2)nc2ccccc21	20µM*	56.2µM*	5.62µM*	12.0%	-14.9%
COc1ccc(N=NC2=C(O)CC(C)(C)CC2=O)cc1	-18.0%	?	.	8.7%	-1.2%
CCCC[C@@H]1CCCO[C@@](C(=O)NCC2CC2)(C(F)(F)F)C1	-11.0%	.	.	13.3%	.
CCC1=[N+](C)CCn2c(C)ccc21	?	5.1%	1.78µM*	8.8%	.
O=C(Nc1nnc(S(=O)(=O)N2CCCCCC2)s1)c1ccccc1F	39.8µM*!	10µM*!	11.2µM*!	50.6%	7.3%
Clc1ccc2c(c1)-c1nnc(Br)n1-c1ccccc1S2	-9.5%	-3.9%	10µM*	2.8%	?
O=C(NNS(=O)(=O)c1ccccc1)c1cccc(F)c1	7.8%	56.2µM*	7.8%[0.501 µM]	45.9%	-1.6%[2.29 µM]
COc1cc(-c2nc3nc[nH]n3c2Nc2ccc(C(C)C)cc2)ccc1O	?	-38.6%	8.91µM*	?	.
CN(C)CCCN(C(=O)c1ccc(S(=O)(=O)N2CCCCCC2)cc1)c1nc2c(F)cc(F)cc2s1	?	?	44.7µM*	-12.4%	1.4%
COc1ccc(CC(=O)NNC(=O)CSc2nnc(Cc3ccc(OC)cc3)n2-c2ccccc2)cc1	-19.3%	5.3%	10µM*	2.4%	-0.5%
CNc1nc(-c2ccccc2)c(-c2ccccc2)s1	-10.9%	.	.	28.1%	.
SMILES	JMJD2A Tudor	BAZ2B block	G9a block	HP1b chromo inh	L3MBTL1 block
O=C(NCCc1ccc(O)c(O)c1)C1COc2ccccc2O1 (stereo unspecified)	17.8µM*	-13.1%	2.24µM*	35.5µM*	.
Cc1cc(C(=O)CN2C(=O)NC(Cc3c[nH]c4ccccc34)C2=O)c(C)n1C (stereo unspecified)	?	50.1µM*	50.1µM*	0.0%	?
Cc1cc(/C=C2\SC(=O)N(CC(=O)Nc3ccccc3F)C2=O)c(C)n1C	-3.6%	?	-6.4%[59 µM]	26.5%	.
CC(Sc1nc(-c2ccccc2)cc(C(F)(F)F)n1)C(=O)Nc1sc2c(c1C#N)CCC2 (stereo unspecified)	-23.1%	-18.1%[57.1 µM]	39.8µM*	-22.4%	-7.1%
O=C(Nc1cccc(F)c1)/C(=C/c1ccco1)NC(=O)c1ccco1	?	-29.9%	28.2µM*	-24.5%	.
COc1ccc(S(=O)(=O)N(C)CC(=O)Nc2ccccc2SC)cc1	-5.4%	38.1%	72.2%[59 µM]	31.4%	5.9%
COc1cc2c(C(=O)OCCN(C)C)c(CSc3ccccc3)n(C)c2cc1Br	-30.5%	-20.6%	-24.4%	-2.7%	-9.2%
O=C(NCC1COc2ccccc2O1)c1cccc(S(=O)(=O)N2CCOCC2)c1 (stereo unspecified)	-15.1%	2.8%	-2.1%[2.33 µM]	27.8%	1.6%
COc1ccc(CCNc2nc(-c3ccc(O)cc3)cs2)cc1OC	?	?	22.4µM*	-7.5%	-10.6%
Cc1ccc(Cl)cc1N1CCN(CCCNc2ncnc3onc(-c4ccc(F)cc4)c23)CC1	-34.6%	-10.2%[57.1 µM]	?	13.7%	.
O=c1c2c3c(sc2nc(NCCO)n1Cc1ccco1)CCCCC3	-22.2%	-30.3%	0.9%	17.8%	-8.1%
CCn1c(CCNC(=O)c2cccs2)nnc1SCC(=O)c1ccc(OC)cc1	28.2µM*	.	.	?	.
C[C@@H]1C(SC2Cn3cnc[n+]3C2)=C(C(=O)[O-])N2C(=O)[C@H]([C@@H](C)O)[C@@H]12 (stereo partly specified)	.	.	31.7%[59 µM]	.	.
Cn1c(=O)c2c(nc(CN3CCN(Cc4ccccc4)CC3)n2Cc2ccc(Cl)cc2)n(C)c1=O	?	-26.5%	44.7µM*	11.8%	.
COC(=O)c1ccc(NC(=O)CC2C(=O)N(c3ccc(F)cc3)C(=O)N2Cc2ccc(OC)cc2)cc1 (stereo unspecified)	-3.8%	-17.5%	2.4%[59 µM]	43.8%	.
O=C1NN(c2cccc(Br)c2)C(=O)/C1=C\c1ccc(O)cc1	-25.4%	-35.8%	3.55µM*	1.9%	.
CCCOc1ccc(CNC(=O)c2oc3ccc4c(c3c2C)C(=O)CC(C)(CC)O4)cc1 (stereo unspecified)	-11.7%	-6.6%	-26.3%[59 µM]	17.8%	.
CCn1c(CNc2cccc(C(F)(F)F)c2)n[nH]c1=S	50.1µM*	-10.9%	.	22.0%	7.4%
Cc1ccccc1CCNC(=O)c1cc2cc(S(=O)(=O)N3CCCCC3)ccc2n1C	-15.9%	3.8%	-7.3%[59 µM]	20.7%[57 µM]	.
COc1cccc(C(=O)NCCS(=O)(=O)N2CCCC2)c1	-7.6%	-1.8%	31.6µM*	19.9%	2.3%
COc1ccc(CNc2ccc(N3CCN(C(C)=O)CC3)cc2)cc1OC	-17.4%	.	.	29.8%	.
Cc1cc(C)c(OCC(O)CN2CCN(C(=O)c3ccccc3)CC2)c(C)c1 (stereo unspecified)	22.4µM*	?	20µM*	?	.
NS(=O)(=O)c1ccc(CCNC(=O)CCS(=O)(=O)c2ccc(Br)cc2)cc1	31.6µM*	31.6µM*	28.2µM*	17.8µM*	.
COc1cc2nc(NCCc3cccc(C)c3)n3nc(-c4ccccc4)nc3c2cc1OC	-5.1%	-31.2%	-12.2%[59 µM]	27.6%	.
O=C(O)c1[nH]c2ccccc2c1C=NCc1ccccc1Cl	-11.6%	-12.5%	56.2µM*	28.6%	-11.7%
O=C(/C=C/c1ccco1)Nc1cccc(S(=O)(=O)N2CCOCC2)c1	3.5%	-7.8%	-15.9%	-6.0%	?
